Consider 29 molecules from the supplement of paper PMC10981050.

The test system of the test is OCI-AML2. Description: cell viability relative to vehicle control; higher = less cytotoxic. To be noted: 10 µM; SRSF2 genotype: wt/wt. A digest of the protocol: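 Each screen used CRISPR-edited mutant and wild-type clones from four leukaemia lines. Compounds were acoustically dispensed at a single 10 µM dose, and CellTiter-Glo luminescence was read after 48 h with the supernatant first removed. Viability was analysed in Genedata Screener and given as percent of the on-plate vehicle control.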
Broadly, the cell viability is a read-out of living cells in per cent, often relative to untreated cells. For `CC1=C(CC[C@@H](C)CO[C@@H]2O[C@H](CO)[C@@H](O)[C@H](O)[C@H]2O)O[C@H]2C[C@H]3[C@@H]4CC=C5C[C@@H](O[C@@H]6O[C@H](CO)[C@@H](O[C@@H]7O[C@@H](C)[C@H](O)[C@@H](O)[C@H]7O)[C@H](O)[C@H]6O[C@@H]6O[C@@H](C)[C@H](O)[C@@H](O)[C@H]6O)CC[C@]5(C)[C@H]4CC[C@]3(C)[C@@H]12` [Pseudoprotodioscin], the cell viability stood at 105%.

For the molecule `O=C(NC[C@H](O)CN1CCc2ccccc2C1)c1cc(NC2COC2)ncn1`, the cell viability turned out to be 77.1%. The same measure for `CCCc1cc(C)[nH]c(=O)c1CNC(=O)c1cc(-c2ccc(N3CCN(C)CC3)nc2)nc2c1cnn2C(C)C`: 0.41%; for `Cc1cc(NS(=O)(=O)c2ccc(N)cc2)nc(C)n1` [sulfaisodimidine]: 102%. The same measure for `Cn1cnc(-c2cc3nccc(Oc4ccc(NC(=S)NC(=O)Cc5ccccc5)cc4F)c3s2)c1`: 58.8%.

Take `Fc1ccc(C(c2ccc(F)cc2)N2CCN(C/C=C/c3ccccc3)CC2)cc1` [Flunarizine 2HCl]: the cell viability amounted to 26.7%. In the case of `CNc1cccc(CCOc2ccc3c(c2)CN(CC(F)(F)F)C(=O)[C@H](CC(=O)O)C3)n1`, the cell viability amounted to 106%.

For the molecule `Cc1cccc(-c2[nH]c(C(C)(C)C)nc2-c2ccc3c(c2)OCO3)n1`, the cell viability is 50%. The same measure for `CCOc1ccc(Cc2cc([C@]34OC[C@](CO)(O3)[C@@H](O)[C@H](O)[C@H]4O)ccc2Cl)cc1` [Ertugliflozin]: 113%; for `COC(=O)[C@H](c1ccccc1Cl)N1CCc2sccc2C1` [Clopidogrel (Plavix)]: 93.4%.

For the molecule `CCCCCCCCCCCCCCCC(=O)OC` [Methyl palmitate], the cell viability is 98.1%. With `O=[N+]([O-])c1ccc(S(=O)(=O)N2CCN(c3ccnc4cc(Cl)ccc34)CC2)c([N+](=O)[O-])c1`, the cell viability is 0.54%.

Turning to `Clc1ccc(COC(Cn2ccnc2)c2ccc(Cl)cc2Cl)c(Cl)c1` (centres undefined) [Miconazole (Monistat)], the cell viability is 54.4%.

For `C[n+]1cc2c3c(ccc2c2ccc4cc5c(cc4c21)OCO5)OCO3` [Sanguinarine chloride], the cell viability came out at 0.29%. The same measure for `CC1(C)Cc2c(sc(NC(=O)c3ccn[nH]3)c2C(N)=O)C(C)(C)O1`: 104%; for `CCN=C1N[C@@H]2[C@@H](O)[C@H](O)[C@@H](CO)O[C@@H]2S1` [Thiamet G]: 107%.

For `O=C(c1cccc(Cl)c1F)N1CCN(Cc2cccc(Nc3nccs3)n2)CC1`, the cell viability was 44.1%. The same measure for `O=C(Cn1ccnc1[N+](=O)[O-])NCc1ccccc1` [Benznidazole]: 100%; for `CC[C@@]1(O)C(=O)OCc2c1cc1n(c2=O)Cc2cc3cc(O)ccc3nc2-1` [Hydroxy Camptothecine]: 2.23%. Turning to `C[C@H](Nc1ncnc2[nH]cnc12)c1cc2ccc(F)cc2nc1-c1ccccn1`, the cell viability amounted to 73.4%. The result for `CC1(C)[C@@H](O[C@H]2O[C@H](C(=O)O)[C@@H](O)[C@H](O)[C@H]2O[C@@H]2O[C@H](C(=O)O)[C@@H](O)[C@H](O)[C@H]2O)CC[C@]2(C)[C@H]3C(=O)C=C4[C@@H]5C[C@@](C)(C(=O)O)CC[C@]5(C)CC[C@@]4(C)[C@]3(C)CC[C@@H]12` [Dipotassium glycyrrhizinate] reads 105%. The same measure for `O=C(NC1(c2ccccc2)CC1)c1c(CN2CCC(N3CCCCC3)CC2)c(-c2cccc(C(F)(F)F)c2)nc2cc(Br)ccc12`: 24.1%; for `O=c1cc(-c2ccc(O)cc2)oc2cccc(O)c12` [4',5-Dihydroxyflavone]: 69.4%; for `C[C@@H]1CC[C@H]2C(C)(C)[C@H]3C[C@@]12CC[C@@]3(C)O` [Cedrol]: 112%. As for `N#Cc1cc2cc(CN3CCC(Nc4ncnc5sc(CC(F)(F)F)cc45)CC3)ccc2[nH]1`, the cell viability is 21.5%. For the molecule `CCC(CC)(NC(=O)C(C)C)C(=O)N[C@@H](CCCN=C(N)N)C(=O)NC1(C(=O)NC(c2ccc(F)cc2)c2ccc(F)cc2)CCCC1`, the cell viability turned out to be 108%. In the case of `CNCCc1ccccn1` [Betahistine], the cell viability came to 105%. The same measure for `O=C(O)c1ccc(O)cc1` [4-Hydroxybenzoic acid]: 102%; for `CC(C)C(=O)Nc1ccc([N+](=O)[O-])c(C(F)(F)F)c1` [Flutamide (Eulexin)]: 90.1%.
